Laboratory results from the supplement of paper PMC11417369.
The full ranking holds about 25,000 sequences; the median of “ln(normalized median fluorescence intensity)” is about 9.7, and the highest 2% start at about 11. For the sample, the highest values were picked, then their nearest neighbours and some sequences at random.

test system: PfAP2-HC AP2 domain (GST-tagged); test: gcPBM binding intensity (ln(normalized median fluorescence intensity)); higher = stronger DNA binding
Summary of the method: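 Probes on an Agilent 4 × 180k array were primer-extended, double-stranded and 36 bp long, taken from intergenic genomic regions, with negative controls added. GST-tagged P. falciparum DNA-binding domains from E. coli, about 25 μg on average, were applied to the array for 1 h in 1× PBS containing 1% milk, 0.2 mg/ml BSA, 0.5% salmon testes DNA and 0.03% Triton X-100. Binding intensity, obtained after Alexa488 anti-GST antibody detection and a 488 nm scan, is the highest Masliner-normalised natural-log median intensity across replicate spots of either probe orientation.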

Sequence | gcPBM binding intensity (ln)
GATAACATAATATGTTGTACATAAAAATTTTTATCA [XGTACX_site1969] | 9.62
TATGTGTATTTATTTGCATGTTGGTTGTATTTTTTC [TGCATGCA_site479] | 10.4
TGGTATCAAAAGAATACACACACACCGACATATATA [CACACA_site9265] | 11.1
AATGAACAGACGAGCACACACACACCCATATATATA [CACACA_site1018] | 10.9
AAAGGTAAATGTAAATAAATAAATAATAAATATATA [GTGCAC_negctrl_site681] | 9.77
AATACATGCTTATTTTAACACACAAATGGTAGTAAT [CACACA_site8154] | 9.83
AAAAAAAAAAAACACACACACAAATACAAATACATA [CACACA_site415] | 11.5
TTGTATATATTTATATGTACATATATTACTTTTGCT [XGTACX_site2449] | 9.83
TATTTTGTCATAGAACGTACTTATAAATATTTTTTT [XGTACX_site8424] | 9.5
AAAAAAAAAACACGCGCACACACACCCACCCACCCA [CACACA_site8689] | 10.9
AAAAAAAAAAAACACACACACACACTAATACATACA [CACACA_site8135] | 10.6
AAACCGTGGGAGCACACACACACACCGACACATATA [CACACA_site4338] | 10.4
AAAAAAAAAAGAAACACACACATATAGATTTATAAC [CACACA_site6927] | 10.9
ATTTCACAGAGACACACACACAATATATTTCCTTTT [CACACA_site7773] | 10.3
TAAGACTATTAAAAAATTGAGTACATGAACTGTTCA [GTGCAC_negctrl_site670] | 9.41
TTGTGGATTTTGTGCGCACACACATGCAAAAAGAAA [CACACA_site1147] | 10
ATTCATATGAAACACACACACACACCCATAAAAAAA [CACACA_site3246] | 10.5
TATCTCATAGTATACACACACACACCCACCCATATA [CACACA_site1739] | 10.7
TTTCTTTTTTTTTTTTTTTCTTTTTTTTTTTTTTTC [CACACA_negctrl_site1025] | 9.2
TCATTTCACAGACACACACACACAAGATATTTCCTT [CACACA_site7774] | 11.1
ATTATAACCATATACACACCCATATAAATAAATATA [CACACA_site6926] | 10.5
TATATATATATTTATACACACACATATATTTATATA [CACACA_site8054] | 10.1

Sequence | gcPBM binding intensity (ln)
ATTTTATGATATATTTGTACTTAACATTTGGATATA [XGTACX_site5888] | 9.6
TATATATATAGACACACACACACATATATATATATA [CACACA_site9366] | 10.7
CACAAAAATAGACACACACACATATAAATAAATATA [CACACA_site6598] | 10.4
CGAAAGAAAAAAAGCACACACAGTTTTGAGCAATGA [CACACA_site2109] | 10.1
ACGTTAAAAACAAGTTGTACACAATAAATTATTCTT [XGTACX_site6321] | 9.75
TATATGCTATAATATACACACATACCTATATTTATA [CACACA_site6383] | 9.94
AACAAATACGGACACACACACACACTAGAAAAAAAA [CACACA_site4442] | 11
AAAAAAAAAAAGCACACACACATATGAGTATATATA [CACACA_site4683] | 10.3
ATAAAAAAAAGACACACACACATATATATATATATA [CACACA_site3073] | 10.3
TAAATCCGTTTGATGGGTACATACATACATACATAT [XGTACX_site8889] | 9.73
AAAAAAAATACATACACACACACACGCACATATATA [CACACA_site7645] | 11.7
ATTAATAAATAAATGACACACACACCCACAAAAAAA [CACACA_site8839] | 11.3
AATTTCTACTATTGTATGCACTTTCATACATACATA [GTGCAC_site9924] | 9.92
AAAAAAAAAAAACATACACACAAATAAATACATACA [CACACA_site6073] | 10.1
TACACGTTCTACATTTGTACTTAATTTATACATAAG [XGTACX_site1579] | 9.79
AAGTATTACAACCACACACACACCTATATATCATAG [CACACA_site7878] | 11
CCCCCCCACGAACACACACACATACATACCACATAT [CACACA_site7149] | 11
TTTTTTACATCCATAAAACTTTTTCTCTTTTAAAAT [CACACA_negctrl_site1745] | 9.43
AACAAATACGAACACACACACACACTAAAAAAAAAA [CACACA_site6386] | 10.8
AATAAAAAGGAACACACACACACACCGATATATATA [CACACA_site5895] | 11.2
TACAAACACCCATATACACACAAAAAAAAAATAAAA [CACACA_site5421] | 9.94
ACATTATGCCATAAATGTACACATACATATACACAG [XGTACX_site1330] | 9.66
